High-throughput results (PubChem BioAssay)
cardiac RTF act – cardiac RTF calcium sensitivity activators, primary screen, biochemical, IANBD-TnC fluorescence, EC20 calcium | 340,000 compounds, 0.24% hits | IANBD-labeled TnC RTF fluorescence at EC20 calcium; 0% EC20 calcium, 100% full calcium | Troponin I, cardiac muscle (Homo sapiens) + Troponin T, cardiac muscle (Homo sapiens) + … | activation, % at 7.2 µM;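 active = activation above the mean over all tested compounds plus 3 SD, cut at about 30% in these data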;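 also: rise in fluorescence read as greater calcium sensitivity of cardiac thin filaments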
Cardiac RTF inh – cardiac RTF calcium sensitivity inhibitors, primary screen, biochemical, IANBD-TnC fluorescence, EC70 calcium | Troponin I, cardiac muscle (Homo sapiens) + Troponin T, cardiac muscle (Homo sapiens) + … | IANBD-labeled cardiac RTF, Ca2+ fluorescence | inhibition, % at 7.15 µM | 340,000 compounds, 0.12% hits;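 active = inhibition above the mean inhibition of all tested compounds plus 3 SD, cut at about 17% in these data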;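 also: assay run at fixed EC70 calcium of 1.6 mM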
CRFBP-R2 agonist – agonists of CRF-BP/CRF-R2 complex, primary screen, cell-based, HEK293, calcium dye fluorescence, uHTS | calcium dye fluorescence (FLIPR); percent of saturating CRF peptide response | activation, % at 13.2 µM | 350,000 compounds, 0.46% hits | AID 588473, 2011;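 active = activation of at least 50%, plus an integration ratio under a set limit after plate pattern correction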
IDE cell inh – human IDE inhibitors in live cells, primary screen, fluorescence polarization, HEK cells, FAbetaB substrate; Insulin-degrading enzyme (Homo sapiens), P14735; FAbetaB cleavage; inhibition, % at 5.59 µM; 320,000 compounds, 0.41% hits; AID 434962, 2010;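 active = percent inhibition above the average of all tested compounds plus 3 SD, set per screening campaign, cut at about 16% in these data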;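 also: IDE supplied by intact live HEK cells; FP after avidin binding of uncleaved biotin substrate so inhibition keeps polarization high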
IDE act – human IDE activators in live cells, primary screen, fluorescence polarization, HEK cells, FAbeta-B substrate. Insulin-degrading enzyme (Homo sapiens), P14735. FAbeta-B cleavage; 0% vehicle, 100% cell-free pure enzyme wells. activation, % at 5.96 µM. 340,000 compounds, 0.073% hits;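 active = activation above the mean of all tested compounds plus 3 SD, set per screening campaign, cut at about 17% in these data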
TPT1 inh – Candida albicans TPT1 enzyme inhibitors, primary screen, biochemical, fluorescence polarization; tRNA 2'-phosphotransferase TPT1 (Candida albicans SC5314); recombinant caTPT1, FP RNA substrate dephosphorylation; inhibition, % at 5 µM; 300,000 compounds, 0.81% hits;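 active = inhibition above the mean of all tested compounds plus 3 SD, set per screening campaign, cut at about 24% in these data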
caTPT1 confirm – Candida albicans TPT1 inhibitors, confirmation, biochemical, fluorescence polarization, triplicate; recombinant caTPT1, RNase T1 coupled; shares compounds with TPT1 inh; 2,400 compounds, 74% hits; inhibition, % at 5 µM;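 active = inhibition above the primary screen limit, the mean inhibition of all tested compounds plus 3 SD, cut at about 25% in these data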
RNase T1 inh – RNase T1 inhibitors, counter-screen for TPT1 inhibitor project, biochemical, fluorescence polarization | RNase T1 cleavage, 1536-well | shares compounds with TPT1 inh | 2,400 compounds, 83% hits | inhibition, % at 5 µM;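 active = inhibition above the solvent-only control well mean plus 3 SD, limit set per screening run, cut at about 23% in these data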;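 also: inhibitors block cleavage so intact labeled substrate keeps polarization high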
Target sequence (P00651 whole entry, looked up): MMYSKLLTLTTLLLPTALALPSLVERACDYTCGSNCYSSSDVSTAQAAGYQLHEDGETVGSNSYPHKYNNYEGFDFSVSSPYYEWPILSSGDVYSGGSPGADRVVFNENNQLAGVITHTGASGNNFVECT
A number is an active result; i = inactive; nt = no result shown. This is a sample that favours compounds with a hit; in the whole collection about 1.5% have one here.

SMILES	cardiac RTF act	Cardiac RTF inh	CRFBP-R2 agonist	IDE cell inh	IDE act	TPT1 inh	caTPT1 confirm	RNase T1 inh
Cc1ccc(/C=C2\C(=O)NC(=S)N(c3ccc(F)cc3)C2=O)o1	i	i	i	nt	i	nt	nt	nt
O=C1NC(=O)N(c2ccccc2)C(=O)/C1=C/c1ccoc1	i	i	i	i	i	113	60	74
CCCCN=Cc1c(O)n(-c2c(C)cc(C)cc2C)c(=O)[nH]c1=O	i	i	i	i	i	32.6	33.6	45.0
Cc1ccc(N2C(=O)NC(=O)/C(=C/c3cnc(-c4ccccc4)nc3)C2=O)cc1C	i	i	i	i	i	25	i	i
CCc1nnc(NS(=O)(=O)c2ccc(N=Cc3c(O)n(-c4ccc(Cl)cc4)c(=O)[nH]c3=O)cc2)s1	i	i	i	i	49.5	40.3	i	i
O=C1NC(=O)N(c2ccc(F)cc2)C(=O)/C1=C/c1ccc(N2CCOCC2)cc1	i	i	i	i	i	i	nt	nt
CCOc1ccc(-n2c(O)c(C=Nc3ccc(N(CC)CC)cc3)c(=O)[nH]c2=O)cc1	i	i	101.7	i	i	30.9	41.9	55.6
Cc1ccc(/C=C2/C(=O)NC(=O)N(CCc3ccc(F)cc3)C2=O)o1	i	i	i	i	i	27	i	i
Cc1cc(Br)ccc1N1C(=O)CC(=O)NC1=O	i	i	i	i	i	24.2	i	i
NC(=O)C1CCN(/C=C2\C(=O)NC(=O)N(Cc3ccco3)C2=O)CC1	i	i	i	i	i	i	nt	nt
CC(C)c1ccc(N2C(=O)NC(=O)/C(=C\C=C\c3ccco3)C2=O)cc1	nt	nt	i	i	nt	130	110	106
COc1cc2[nH]c(=O)n(-c3cccc(Cl)c3)c(=O)c2cc1OC	i	i	i	i	i	i	nt	nt
COC(=O)CNC(=O)c1cn(CCC#N)nc1-c1ccc(F)cc1	i	i	i	i	i	i	nt	nt
CCCn1ncc(CN2CCCC(C(=O)c3cccc(OC)c3)C2)c1C (centres undefined)	i	i	i	i	i	i	nt	nt
O=C1CC(=O)N(c2cccc(Br)c2)C(=O)N1	i	i	i	i	i	i	nt	nt
CCOC(=O)C1C(=O)NC23CCCC2C1c1ccccc1O3 (centres undefined)	i	i	i	i	i	i	nt	nt
Cc1ccc(N2C(=O)/C(=C/c3ccc(CN(CCC#N)S(C)(=O)=O)o3)C(=O)NC2=S)cc1	i	i	i	i	i	36.1	25.6	37.0
CC(C)(C#CC(=O)O)OOC(c1ccccc1)(c1ccccc1)c1ccccc1	i	i	i	i	i	i	nt	nt
COc1ccc(CN2C(=O)NC(=O)/C(=C\c3ccco3)C2=O)cc1	i	i	i	i	i	80	33	47
Cc1ccc(N2C(=O)NC(=O)/C(=C\c3ccsc3)C2=O)cc1C	nt	nt	nt	i	nt	28	52	66
CCN(CC)c1ccc(/C=C/[N+](=O)[O-])cc1	i	i	251	i	i	127	118	117
CCOC(=O)c1nsnc1NCCCl	i	i	i	i	i	i	nt	nt
C#C[C@@]1(O)CCC2C3CCC4=C/C(=N/OCC(=O)NC(C(=O)NC(CC(C)C)C(=O)O)C(C)C)CC[C@]4(C)C3CC[C@@]21C (some centres undefined)	i	i	i	nt	i	nt	nt	nt
O=C(/C=C/c1ccccc1)c1c(O)n(CCc2ccccc2)c(=O)[nH]c1=O	i	i	i	i	i	i	nt	nt
N/C(=N\[N+](=O)[O-])N1CCN(C(=O)c2ccccn2)CC1	i	i	i	i	i	i	nt	nt
SMILES	cardiac RTF act	Cardiac RTF inh	CRFBP-R2 agonist	IDE cell inh	IDE act	TPT1 inh	caTPT1 confirm	RNase T1 inh
O=C1NC(=O)N(Cc2ccccc2)C(=O)/C1=C/C=C/c1ccco1	i	i	i	i	i	75	50	68
O=C1CC(=O)N(c2ccc(Cl)cc2Cl)C(=O)N1	i	i	i	i	i	37.3	i	24.8
CCn1c(O)c(C(=O)CC2NCCc3ccccc32)c(=O)n(CC)c1=S (centres undefined)	i	i	i	i	i	62.4	55.7	68.1
COc1ccc2[nH]cc(C3=CCNCC3)c2c1	nt	nt	nt	i	nt	52	61	72
COc1ccc2c3c([nH]c2c1)C(C)=NCC3	i	i	i	i	i	44.0	i	30.5
C=CCN1C(=O)/C(=C/c2ccc(N3CCOCC3)o2)C(=O)NC1=S	66	i	i	i	i	121	143	137
COc1ccc(-n2c(C)nc3ccccc3c2=O)c([N+](=O)[O-])c1	i	i	i	i	i	i	nt	nt
O=C1CC(=O)N(c2ccccc2F)C(=O)N1	i	i	i	i	i	i	nt	nt
O=C1NC(=O)N(c2ccc3c(c2)OCO3)C(=O)/C1=C\c1ccc(-c2ccccc2C(=O)O)o1	i	i	i	i	i	i	nt	nt
CCn1c(O)c(N=Nc2cccc(S(=O)(=O)N3CCOCC3)c2)c(=O)n(CC)c1=S	i	i	i	i	i	i	nt	nt
O=C1NC(=O)N(Cc2ccc(F)cc2)C(=O)/C1=C\c1ccc(N2CCCC2)cc1	i	i	i	i	i	82	104	117
COc1ccc2c3c1OC1C(O)C=CC4C(C2)[N+](C)(C)CCC341 (centres undefined)	i	i	i	i	i	i	nt	nt
C=CCN1C(=O)/C(=C/c2cccs2)C(=O)NC1=S	i	i	i	i	i	i	nt	nt
COc1ccc(CN(CCc2c[nH]c3ccccc23)Cc2ccc(OC)cc2)cc1	i	i	i	nt	i	nt	nt	nt
CCN1C(=O)C(=C/C=C/c2ccco2)C(=O)N(CC)C1=S	i	i	50	i	i	81	100	104
O=C1NC(=O)N(CCc2ccc(F)cc2)C(=O)/C1=C/c1cccs1	i	i	i	i	i	i	nt	nt
CC1CN(c2cc([N+](=O)[O-])ccc2Cl)CC(C)N1 (centres undefined)	i	i	i	i	i	i	nt	nt
CC(C)N1C(=O)/C(=C/C=C/c2ccco2)C(=O)N(Cc2ccco2)C1=O	i	i	i	i	i	95	54	65
NP(=O)(OCCCCc1ccccc1)Oc1ccccc1Cl (centres undefined)	i	i	i	i	i	i	nt	nt
